Sampled rows, rich in hits. Any-hit rate of the full collection: about 0.47%.
AID inhibitor: Primary qHTS assay for inhibitors of Activation Induced Cytidine Deaminase (AID): AID signal; Single-stranded DNA cytosine deaminase (Homo sapiens), Q9GZX7; AID deamination FRET fluorescence, UDG-coupled, 4 h; Potency, µM (highest dose often 115 µM), actives largely listed as inhibitors; 0.32% of 91,000 active; also: nearly all actives have a fitted effect of over 25% in size
Target sequence (Q9GZX7 whole entry, looked up): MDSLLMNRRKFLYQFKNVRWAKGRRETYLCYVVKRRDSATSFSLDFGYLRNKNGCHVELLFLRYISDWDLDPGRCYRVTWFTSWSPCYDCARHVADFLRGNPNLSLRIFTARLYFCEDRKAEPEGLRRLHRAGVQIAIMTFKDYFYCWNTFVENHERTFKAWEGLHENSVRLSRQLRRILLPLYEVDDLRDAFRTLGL
UDG counterscr: Primary qHTS assay for inhibitors of Activation Induced Cytidine Deaminase (AID): UDG Counterscreen signal; Uracil-DNA glycosylase; FRET deamination/UDG coupled assay, UDG read, 4 h; Potency, µM (titrated, usually from 115 µM), for inactives: at the highest dose activity change, negative = inhibition, most hits filed as inhibitors; 0.14% of 91,000 active; also: nearly all actives have a fitted effect of over 65% in size
Active calls of the source: *; i = inactive; ? = inconclusive; [ ] = remark or other dose. Calls follow the shape of the dose curve; as a rule, active = well fitted curve in the direction sought with a large enough effect; inconclusive = small, poorly fitted or top-dose-only effect, or another doubt; inactive = no such curve, though single readings can be large; an effect the other way counts as inactive or inconclusive. % is scaled to controls: 0 for no effect and ±100 for the full control effect; potency is read from the fitted curve at half-maximal effect.

SMILES	AID inhibitor	UDG counterscr
O=C(O)c1cc(-n2c(/C=C\c3ccc(F)cc3)nc3ccccc3c2=O)ccc1Cl	?	89.1µM*
COc1cc(C2Nc3c(C)cc(C)cc3-c3cc(C)nn32)ccc1O (stereo not given)	i	-22.7%
Cc1ccc(-c2nc(CN3C(=O)C(=O)N(C(C)C)C3=O)co2)c(C)c1	i	-9.3%
Cc1ccc(CCNC(=O)c2sc3ncccc3c2-n2cccc2)cc1	i	-6.6%
Cc1ccc(Cl)cc1N1CCN(C(=O)Cn2cnc3nc4c(cc3c2=O)CCCC4)CC1	39.8µM*	?
c1ccc(CCNc2nc(Nc3ccccc3)c3nccnc3n2)cc1	i	-4.1%
CNC(=O)CSc1cc(-c2ccccc2)c2ccc(OC)cc2n1	i	-6.4%
COc1ccc(OC)c(NC(=O)NC(C)C(=O)N2CCc3ccccc32)c1 (stereo not given)	i	-9.2%
O=C(CSc1nnnn1C1CCCC1)NC(c1ccccc1)c1cccs1 (stereo not given)	i	-9.3%
CC(C)CC(=O)Nc1ccc(-c2csc(N)n2)cc1	i	-2.9%
CCN(C(=O)c1cc2c(=O)n3cccc(C)c3nc2s1)c1ccc(C)c(C)c1	?	-2.3%[57.5 µM]
NNc1ccc(S(=O)(=O)c2ccc(NN)cc2)cc1	i	-17.5%
Cc1nc2nc(N(Cc3ccccc3)C(=O)c3ccco3)[nH]n2c(=O)c1Cc1ccccc1Cl	?	-0.4%
CCn1cc(C(=O)OCC(=O)Nc2cccc(C(C)=O)c2)c(=O)c2ccc(C)nc21	44.7µM*	-34.1%
COc1ccc2c(c1)Cc1sc(NC(=O)c3cccc(Br)c3)nc1-2	50.1µM*	-19.1%
Cc1cc2c(C(C)C)c(O)c(O)c(C=O)c2c(O)c1-c1c(C)cc2c(C(C)C)c(O)c(O)c(C=O)c2c1O	79.4µM*	-3.9%
Cc1nc2c(C(=O)NCc3ccccc3)cnn2c(C)c1Cc1ccc(F)cc1	?	-22.3%
CNc1oc(-c2ccc(Cl)cc2)nc1S(=O)(=O)c1ccc2c(c1)OCCO2	i	1.7%
c1ccc(-n2nnnc2NCCCNC2CCCCC2)cc1	i	0.3%
COc1ccccc1S(=O)(=O)Cc1ccc(C(=O)N2CCN(c3cc(Cl)ccc3C)CC2)o1	?	89.1µM*
CC(=O)c1ccc(S(=O)(=O)NCCCC(=O)O)cc1	i	-2.6%
CCCCN(CC)CCNC(=O)c1cc2c(-c3ccc(Cl)cc3)nn(C)c2s1	89.1µM*	-28.9%
CC(C)(C)OC(=O)N1CCC(c2c(C(=O)N3CCC(c4ccccc4)C3)cnn2-c2ccc(Cl)cc2)CC1 (stereo not given)	39.8µM*	?
CCCCN(Cc1ccccc1)c1ccc(C(=O)O)cc1NS(=O)(=O)c1ccc(C)c(C)c1	i	0.5%
Cc1nc(-c2cccc(S(=O)(=O)N3CCC(C(=O)NCc4ccccc4Cl)CC3)c2)no1	i	?
SMILES	AID inhibitor	UDG counterscr
CC(=O)C(Sc1ccc([N+](=O)[O-])cc1)C(C)=O	i	0.3%
Cc1ccc(C(=O)c2cn(Cc3ccccc3F)c3cc4c(cc3c2=O)OCO4)cc1	39.8µM*	-6.2%
Cc1ccc(-c2nnc(Nc3ccc(Cl)c(Cl)c3)c3ccccc23)cc1S(=O)(=O)N(C)C	i	-16.0%
Cc1ccc(S(=O)(=O)C(CNC(=O)COc2ccccc2)c2cccs2)cc1 (stereo not given)	44.7µM*	-27.8%
Cc1cccc(N2CCN(C(=O)c3c4c(nc5ccccc35)C(=O)N(C3CCCCC3)C4)CC2)c1C	28.2µM*	0.0%
CCC(C)N(C(=S)Nc1cc(F)cc(F)c1)C1CCN(C(C)=O)CC1 (stereo not given)	i	-1.5%
COc1ccc(-n2cc(-c3ccccc3)c3c(NC4CCCC4)ncnc32)cc1	35.5µM*	-8.2%[57.5 µM]
Cc1c(C(=O)OCC(=O)NCC2CCCO2)sc2cccc(F)c12 (stereo not given)	i	-2.5%
CCOC(=O)c1ccc(N2C(=O)c3[nH]nc(-c4ccccc4)c3C2c2ccc(CC)cc2)cc1 (stereo not given)	?	-17.1%
CCCCN(C)c1ccc(-c2n[nH]c(=O)c3ccccc23)cc1[N+](=O)[O-]	i	89.1µM*
Cc1ccccc1-c1noc(CSc2nnc(-c3ccncc3)n2-c2ccc(F)cc2)n1	i	?
CCOC(=O)c1cccc(Nc2nc(C(=O)OCC)nc3ccccc23)c1	i	6.9%
CC(Oc1ccc(C(=O)c2ccccc2)cc1)C(=O)N1CCc2ccccc21 (stereo not given)	i	79.4µM*
CCn1cc(C(=O)N2CCN(c3cc(Cl)ccc3C)CC2)c2cc(OC)c(OC)cc2c1=O	i	-9.4%
COc1cc(C(=O)Nc2ccc(OCc3cc(=O)n4cccc(C)c4n3)cc2)cc(OC)c1OC	22.4µM*	-2.5%
CCc1nn(C(C)C(=O)N2CCN(c3cccc(C(F)(F)F)c3)CC2)c(=O)c2cc3occc3n12 (stereo not given)	31.6µM*	-14.9%
Cc1cccc(-n2nnnc2C2(N3CCCC3)CCCC2)c1	i	-0.4%
CCn1c(-n2nc(C)cc2C)nc2c1c(=O)n(CCc1ccccc1)c(=O)n2C	i	3.5%
Cc1ccccc1Cc1c(C)nc2nc(SCC(=O)NCCc3ccc(Cl)cc3)nn2c1C	?	-25.4%
Cc1cc(C)nc(Nc2nc(-c3ccccc3)c3ccccc3n2)n1	i	-6.6%
COc1ccc(C(=O)NCC(c2cccnc2)N2CCc3ccccc32)cc1 (stereo not given)	100µM*	-14.6%
NC(=O)CSc1ncnc2cc(-c3ccc(Cl)cc3)sc12	i	-2.8%
N#C/C(=C/c1ccc(-c2ccccc2)cc1)c1cccc([N+](=O)[O-])c1	i	-12.0%
Cc1c2occ(C(C)(C)C)c2cc2c3c(/c(=N\O)oc12)CCCC3	i	-7.9%
COCCNc1nc2c(c(=O)n(C)c(=O)n2C)n1Cc1cc(OC)ccc1Cl	i	-0.4%
SMILES	AID inhibitor	UDG counterscr
O=C(Oc1ccc(Cl)c(OC(=O)c2ccc(F)cc2)c1)c1ccc(F)cc1	i	11.2%
Cc1cnc2c(S(=O)(=O)NCCC3CCCO3)cccc2c1 (stereo not given)	i	-1.3%
CCCCOc1ccc(CN2C(=O)C(=O)c3cc(C)ccc32)cc1OC	?	37.7%
Cc1ccc(Sc2c(C)nn(-c3ccccc3)c2OC(=O)CC(C)C)cc1	?	-18.9%
COc1ccc(CCNC(=O)Cn2c(=O)c3cccn3c3ccc(F)cc32)cc1OC	79.4µM*	7.7%[57.5 µM]
CC(CNC(=O)c1sc2ncccc2c1-n1cccc1)c1ccccc1 (stereo not given)	79.4µM*	-17.3%
Cc1cc(N(C)Cc2ccccc2)n2nc(-c3ccc(C(C)(C)C)cc3)nc2n1	35.5µM*	0.0%
COC(=O)C1CCN(S(=O)(=O)c2cc3c4c(c2)CC(=O)N4CCC3)CC1	i	0.0%
CCOc1ccccc1NC(=O)C(C)Sc1nc(-c2ccccc2)c(C#N)c(=O)[nH]1 (stereo not given)	35.5µM*	7.3%
O=C(C1CC1)N(Cc1ccc2c(c1)CN(S(=O)(=O)c1cc(F)ccc1F)CCO2)c1ccccc1	i	89.1µM*
CCc1ccc(NC(=O)CSC2=NS(=O)(=O)c3ccccc3N2Cc2ccccc2)cc1	i	-3.5%
Cc1cccc(NC(=O)Cn2c(=O)oc3cc(S(=O)(=O)N4CCCCCC4)ccc32)c1	i	-12.3%
Cc1ccc(C(=O)/C=C/c2ccc(/C=C/C(=O)c3ccc(C)cc3)o2)cc1	i	-6.5%
CC(C)(C)C1CCc2nc(SCC(N)=O)c(C#N)c(C(F)(F)F)c2C1 (stereo not given)	?	79.4µM*
CCc1ccc(-n2c(=O)c3c(C)c(C(=O)N(C)C)sc3n(Cc3ccccc3F)c2=O)cc1	i	0.0%[57.5 µM]
